PI4K2A inh: qHTS for small molecular inhibitors of PI4K2A. purified PI4K2A, ADP-Glo luminescence, 1 h; active compounds read low. hit rate 0.13% among 420,000. activity change, negative = inhibition, % at 76.9 µM; in the data active = activity change below about -50%; inconclusive = mostly about -30% to -49%
Target sequence (Q9BTU6 whole entry, looked up): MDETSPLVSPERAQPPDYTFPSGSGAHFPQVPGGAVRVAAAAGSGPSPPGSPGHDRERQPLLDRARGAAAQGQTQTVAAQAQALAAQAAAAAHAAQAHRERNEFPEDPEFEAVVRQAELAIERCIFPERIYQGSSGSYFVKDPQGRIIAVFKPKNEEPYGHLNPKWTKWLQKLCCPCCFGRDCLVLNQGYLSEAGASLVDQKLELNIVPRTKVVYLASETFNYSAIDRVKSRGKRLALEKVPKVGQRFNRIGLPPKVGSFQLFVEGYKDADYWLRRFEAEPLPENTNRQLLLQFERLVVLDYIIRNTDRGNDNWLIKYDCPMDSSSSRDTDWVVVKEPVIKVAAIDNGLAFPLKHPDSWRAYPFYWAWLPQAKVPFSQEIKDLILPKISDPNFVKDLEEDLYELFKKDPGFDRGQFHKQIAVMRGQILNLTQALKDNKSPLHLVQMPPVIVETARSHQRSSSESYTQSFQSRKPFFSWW
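PI4K2A activity was measured by ADP-Glo luminescence: enzyme (4 ug/mL stock) and phosphatidylinositol (1.2 mM stock) in Tris pH 7.5/MgCl2/EGTA/Triton X-100 buffer were reacted with ATP (300 microM stock) for one hour at ambient temperature.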
RGS4 inhibitor: Inhibitors of Regulator of G Protein Signaling (RGS) 4: qHTS. AID 504845, 2011. Transcreener GDP fluorescence polarization, RGS4-accelerated GTP hydrolysis. hit rate 0.039% among 390,000. Potency, µM (doses to about 114 µM), most hits filed as inhibitors. Regulator of G-protein signaling 4 (Homo sapiens), P49798; active = well fitted inhibition curve with a large enough effect; inconclusive = small, poorly fitted or top-dose-only effect; inactive = no such curve, though single readings can be large or run the other way; note: nearly all actives have a fitted effect of over 75% in size
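MLSMR compounds (23 nl, pin-transferred) preincubated 10 min at room temperature with a 500nM (2x) first reagent, then RGS4 at 900nM (2x) plus Transcreener GDP mix added; fluorescence polarization (620/688 nm) read before and after 90 min at 30 °C.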
LDHA inh: qHTS assay for inhibitors of human lactate dehydrogenase | L-lactate dehydrogenase A chain (Homo sapiens), P00338 | purified LDHA, NADH/diaphorase-resazurin fluorescence; active compounds read low | hit rate 0.15% among 480,000 | AID 1347041, 2019 | activity change, % (values are at about 110 or 230 µM); in the data active = activity change below about -30%; inconclusive = mostly about -25% to -30%
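Remaining NADH was detected by diaphorase (0.133 mg/mL) converting 37 µM resazurin to fluorescent resorufin, read at 0 and 20 minutes. The preceding 5-minute room-temperature reaction used 2 nM LDHA, 0.2 mM sodium pyruvate and 0.06 mM NADH at pH 7.4.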
DRD3 antagonist: qHTS of D3 Dopamine Receptor Antagonist: qHTS; D3R cells, DiscoveRx beta-arrestin luminescence, antagonist mode; active compounds read low; hit rate 2.5% among 360,000; D(3) dopamine receptor (Homo sapiens), P35462; max response, negative = inhibition, %; in the data active = max response below about -50%; inconclusive = no clear call, values can overlap the other calls
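Cells plated overnight at 1500 cells/well, then exposed to library compounds with dopamine controls for 90 minutes at 37 degrees C. DiscoveRx reagent added for 30–60 minutes at room temperature; luminescence read, quantitative HTS format.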
Akt phos inh: HTS Assay for Inhibitors of Akt Phophorylation: Primary Screen. hit rate 0.32% among 360,000. Neuro2A IGF-stimulated pAkt S473 HTRF, 20 min; active compounds read low. AID 651550, 2012. activity change, % for hits at 50 µM; in the data active = activity change below about -80%; inconclusive = mostly about -51% to -80%
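Neuro2A cells (4,500/well, DMEM with 0.5% FBS) were treated with compound at a single 50 µM final concentration, stimulated with 6 nM IGF for 20 min at 37 °C, and lysed. Phospho-Akt Ser473 was read by HTRF as 665/615 ratio ×10^4.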
DRD3 agonist: qHTS of D3 Dopamine Receptor Agonist: qHTS; hit rate 0.58% among 410,000; D(3) dopamine receptor (Homo sapiens), P35462; D3R DiscoveRx beta-arrestin cells, luminescence, 90 min; max activation, %; in the data active = max activation above about 30%
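Agonist-mode cell screen: cells plated at 1500/well and incubated overnight at 37 °C, then exposed to library compounds for 90 min at 37 °C. Detection reagent was added for 30–60 min at room temperature, and luminescence was read.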
A number is an active result; - = inactive; ? = inconclusive; . = not tested or not shown. Hits are enriched below; roughly 2.8% of the tested compounds scored in any of these assays.

SMILES	PI4K2A inh	RGS4 inhibitor	LDHA inh	DRD3 antagonist	Akt phos inh	DRD3 agonist
Cc1csc(NC(=O)c2cccn2C)n1	-	-	-	-	-	-
CC(CCc1ccccc1)NCc1cccc2ccccc12 (centres undefined)	-	-	-	-53.8	-	-
CNCCCC1c2ccccc2C=Cc2ccccc21	-	-	-	-99.2	-	-
Oc1cccc(-c2nnc(-c3cccc(O)c3)nn2)c1	-66.0	-	-	-	-	-
COc1cccc(-n2sc3c(c2=S)-c2cc(OC)ccc2NC3(C)C)c1	-	-	-	-68.6	-	-
CCCc1nc2ccccc2n1CCOc1ccccc1	-	-	-	-62.2	-	-
O=C1COc2ccc(-c3csc(=Nc4ccc(OC(F)F)cc4)n3CC3CCCO3)cc2N1 (centres undefined)	-	-	-	-	-	-
C1=CC2CC1CC2CN1CCN(c2ccccc2)CC1 (centres undefined)	-	-	-	-54.4	-	-
COC(=O)c1sccc1NC(=O)c1ccc(C)o1	-	-	-	-	-	-
Cc1ncoc1C(=O)NC1CCCc2c1cnn2-c1ccc(C(C)(C)C)cc1 (centres undefined)	-	-	-	-	-	30.2
COc1ccc2[nH]c(=O)c(-c3noc(-c4cccs4)n3)cc2c1	.	.	-38	.	.	.
CC(=O)N1CCN(c2ccc(Nc3ncnc4c3oc3ccccc34)cc2)CC1	-	-	-	-63.9	-	-
CCCOc1ccc(OCCCCNC(C)CC)cc1 (centres undefined)	-	-	-	-55	-	-
Cc1ccc(CCNC(=O)C2CC2)o1	.	.	-	.	.	.
COc1ccc(OC)c(C(=O)NC2CCCC2)c1	.	.	-	.	.	.
C/C(=N/NC(=O)C(C)C)c1cc(C)c(C)cc1C	.	.	-	.	.	.
CC(=O)c1c(C)[nH]c(C(=O)NCCc2ccccc2)c1C	-	?	-	-	-117.4%	-
COc1ccc(C(=O)Oc2ccc(/C=C(/C#N)C(=O)Nc3ccccc3C(F)(F)F)cc2)cc1	.	.	-	.	.	.
O=C(Nc1ccc(OCc2ccccc2)cc1)Nc1nnc([C@@H]2C[C@H](O)[C@@H](CO)O2)s1	-	.	-	-	.	-
N#CC1=C(N)C(C#N)(C#N)C(c2ccncc2)C2CN(C(=O)OCc3ccccc3)CC=C12 (centres undefined)	-	-	-	-63.2	-	-
CCn1nc(C(=O)Nc2ccc3c(c2)OCO3)c2ccccc2c1=O	.	.	-	.	.	.
C=C(C)Cn1c2ccc(NC(=O)CCc3cccc(Cl)c3)cc2c(=O)n1C	-	.	-	-	-	45
Cc1ccc2oc(C(=O)NCC(c3cccs3)N3CCCCCC3)cc(=O)c2c1 (centres undefined)	.	.	-	.	.	.
CC(C)Oc1ccc(C(=O)NCc2cccnc2)cc1	-	-	-	-	-118.9%	-
O=S1(=O)c2ccccc2OC(COCc2ccccc2)CN1Cc1ccccc1 (centres undefined)	-	-	-	-	-	-
SMILES	PI4K2A inh	RGS4 inhibitor	LDHA inh	DRD3 antagonist	Akt phos inh	DRD3 agonist
Cc1cc(C)cc(C(=O)N(c2cc(C)cc(C)c2)C2C=CS(=O)(=O)C2)c1 (centres undefined)	.	.	-	.	.	.
Cn1c(=O)cc(SCC(=O)NCCCN2CCN(c3ccc(F)cc3)CC2)c2ccccc21	-	-	-	-69	-	-
O=C(CCS(=O)(=O)c1nc(-c2cccs2)cc(C(F)(F)F)n1)Nc1ccc(OC(F)(F)F)cc1	-68	-	-	.	.	-
O=C(/C=C/Nc1cccc(C(F)(F)F)c1)c1ccc(Br)cc1	.	.	-	.	.	.
Cc1ccc(C)c(N2CCN(C(=O)C3CCCN(c4ncnc5c4nc4n5CCCCC4)C3)CC2)c1 (centres undefined)	-	-	-	-	-	31
COc1ccc(OCCOCCN2CCOCC2)cc1	-	-	-	?	-	-
O=C(OCc1ccc([N+](=O)[O-])cc1)C1(c2ccccc2)CC1	.	.	-	.	.	.
O=C1CC(c2ccc(F)cc2)Sc2ccccc2N1 (centres undefined)	-	-	-	-	-	-
CNC(=O)NC(=O)CSc1nnc(-c2ccccc2Cl)n1-c1cccc(C(F)(F)F)c1	.	.	-	.	.	.
